Test results taken from PubChem BioAssay (NCATS).
Where “and” joins values, the source holds several entries; their conditions need not be identical. Equal values may be shown once. A number with no mark means an inactive call. Inconclusive results are not listed. A call without a number means that no potency is given here. Calls of active or inactive are those of the source. Unless noted, calls come from the whole dose curve; as a rule, active = well fitted curve in the direction sought with a large enough effect; inconclusive = small, poorly fitted or top-dose-only effect, or another doubt; inactive = no such curve, though single readings can be large; an effect the other way counts as inactive or inconclusive.

Legend:
[1] = Cell Viability - BJ (AID 421; calls by dose curve;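 note: potency is the fitted concentration of half-maximal effect; cells exposed to compound for 40 hours at 37 °C before readout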); settings: BJ fibroblast viability, qHTS
How it was run: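 Cytotoxicity as drop in intracellular ATP (CellTiter-Glo, 20 min RT) after 40 hr compound exposure of BJ fibroblasts at 37 °C. Titrations scaled between DMSO and 100 uM tamoxifen, Hill-fitted for AC50.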

[2] = Cell Viability - HepG2 (AID 433; calls by dose curve;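 note: potency is the fitted concentration of half-maximal effect; potency for ATP loss meaning cytotoxicity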); settings: qHTS
How it was run: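 Cytotoxicity is scored as loss of intracellular ATP in HepG2 cells exposed to compounds for 40 h. Concentration-response curves, normalized to DMSO and 100 uM tamoxifen, give AC50 values.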

[3] = Cell Viability - MRC5 (AID 434; calls by dose curve;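 note: potency is the fitted concentration of half-maximal effect; potency reflects cytotoxicity seen as loss of intracellular ATP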); settings: MRC5 lung fibroblast viability, qHTS
How it was run: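 MRC5 normal human lung fibroblasts, 1500 cells/well, exposed to compound for 40 hr at 37 C. Cellular ATP was read by CellTiter-Glo luminescence; data normalized to DMSO and 100 uM tamoxifen, with AC50 from Hill fits.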

[4] = Cell Viability - SK-N-SH (AID 435; calls by dose curve;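 note: potency is the fitted concentration of half-maximal effect; compound exposure lasted 40 h at 37 °C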); settings: SK-N-SH neuroblastoma cell viability qHTS
How it was run: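 Cells seeded at 1500 per well and incubated 5 hr at 37 °C. Compound added, then 40 hr at 37 °C. CellTiter-Glo added, 20 min at room temperature, luminescence read.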

[5] = Cell Viability - HUV-EC-C (AID 542); settings: HUV-EC-C endothelial cell viability, qHTS; series mostly up to 92.2 µM; note: nearly all actives have a fitted effect of over 35% in size
How it was run: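 HUV-EC-C normal human vascular endothelial cells, 1000 cells/well, pre-incubated 5 hr at 37 °C, then exposed to compounds for 40 hr at 37 °C in complete medium. Viability measured as intracellular ATP by CellTiter-Glo luminescence; AC50 from Hill fits.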

[6] = Cell Viability - SH-SY5Y (AID 544); settings: SH-SY5Y neuroblastoma cell viability; viability change, negative = cytotoxic: at 92.2 µM (top of the series); note: nearly all actives have a fitted effect of over 55% in size
How it was run: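 Human neuroblastoma SH-SY5Y cells (1500/well) in complete medium were exposed to compounds for 40 hr at 37 °C; intracellular ATP was then quantified by CellTiter-Glo luminescence after 20 min at room temperature. AC50 came from Hill-equation concentration-response fits.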

[7] = Cell Viability - Renal Proximal Tubule (AID 545); settings: renal proximal tubule cells viability; at 91.7 µM (top of the series), primary cells of rat origin unless noted; note: nearly all actives have a fitted effect of over 40% in size
How it was run: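 Cytotoxicity is scored as a concentration-dependent drop in cellular ATP in primary rat renal proximal tubule cells exposed for 40 hr. AC50 derives from Hill modelling.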

[8] = Cell Viability - Mesenchymal (AID 546); settings: mesenchymal cells viability, qHTS; series mostly up to 91.7 µM;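 note: cells exposed to compound for 40 hours before reading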
How it was run: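 Human kidney mesenchymal cells from normal renal glomeruli, 1000 cells/well, rested 5 hr at 37 °C, then treated 40 hr at 37 °C in complete medium. Cellular ATP read by CellTiter-Glo luminescence; AC50 from Hill-equation fits.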

[9] = Cellular Toxicity (caspase-3) HepG2 (AID 654); settings: HepG2 caspase-3 activation, luminescence, 0% = DMSO only, 100% = tamoxifen; series mostly up to 92.2 µM;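 note: cells exposed to compound for 16 hours before reading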
How it was run: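 HepG2 cells (1500/well) in complete medium were treated with compounds for 16 hr at 37 °C. Caspase-3/7 activity was then read as luminescence from peptide-aminoluciferin cleavage. AC50 came from Hill fits, normalized to DMSO and 100 uM tamoxifen.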

[10] = Cellular Toxicity (caspase-3) HUV-EC-C (AID 656); settings: HUV-EC-C cells, caspase-3 activation (apoptosis), vehicle = 0, 100 µM tamoxifen = 100%; series mostly up to 92.2 µM
How it was run: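 Read-out: luminescence proportional to caspase 3/7 activity, measured 20 min after adding Caspase-Glo 3/7 reagent. Cells (HUV-EC-C) had received compound for 16 hr at 37°C. Increases relative to DMSO and 100 uM tamoxifen gave concentration-response AC50 values.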

[11] = Cellular Toxicity (caspase-3) SHSY5Y (AID 657); settings: SH-SY5Y caspase-3 activation, DMSO zero, 10 µM staurosporine = 100%; series mostly up to 91.7 µM
How it was run: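 Cells plated and incubated 5 h at 37 °C, dosed over a concentration range, incubated 16 h, then given Caspase-Glo 3/7 reagent for 1 h at room temperature before luminescence reading. Staurosporine (10 uM) defined full stimulation.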

[12] = Cellular Toxicity (caspase-3) BJ (AID 658); settings: BJ fibroblasts, luminescence, normalized: DMSO 0%, staurosporine 100%; series mostly up to 91.7 µM
How it was run: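 BJ human foreskin fibroblasts, 1000 cells/well, treated 16 hours at 37 °C in complete medium; caspase 3/7 activity by Caspase-Glo luminescence after 1 hr at room temperature. Normalized to DMSO and 10 uM staurosporine; AC50 from Hill fits.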

[13] = Cellular Toxicity (caspase-3) MRC-5 (AID 659); settings: MRC-5 cells, luminescence, normalized: DMSO 0%, 10 µM staurosporine 100%; series mostly up to 91.7 µM
How it was run: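 MRC-5 human normal lung fibroblasts, 1500 cells/well, treated 16 h at 37 °C in complete medium. Caspase 3/7 measured by Caspase-Glo luminescence after 1 h at room temperature. Normalized to DMSO and 10 uM staurosporine; AC50 from Hill fit.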

[14] = Cellular Toxicity (caspase-3) Mesangial (AID 660); settings: mesangial cells, normalized: DMSO 0%, 100 µM tamoxifen 100%; series mostly up to 91.7 µM;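 note: cells exposed to compound for 16 h before the caspase read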
How it was run: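 Human renal glomerular mesangial cells (1000/well) were treated with compounds for 16 h at 37 °C in complete medium, then caspase 3/7 activity was read by Caspase-Glo luminescence. Data were normalized to DMSO and 100 uM tamoxifen; AC50 from Hill fits.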

[15] = Cellular Toxicity (caspase-3) SK-N-SH (AID 661); settings: SK-N-SH caspase-3 activation, qHTS, DMSO as zero, staurosporine as full; series mostly up to 91.7 µM
How it was run: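 SK-N-SH human neuroblastoma cells (1500/well) were treated with compounds for 16 hr at 37 °C in complete medium; caspase 3/7 activity was read by Caspase-Glo luminescence. AC50 came from Hill fits of data normalized to DMSO and 10 uM staurosporine.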

[16] = Cellular Toxicity (caspase-3) Renal Proximal Tubule (AID 667); settings: renal proximal tubule cells; at 91.7 µM (top of the series), primary cells freshly taken from rat, solvent-only wells 0%, staurosporine 100% unless noted;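 note: cells exposed to compound for 16 hours at 37 °C before detection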
How it was run: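 In qHTS format, rat primary proximal tubule cells seeded at 1000 per well are exposed to compounds for 16 hours at 37 °C. An increase in Caspase-Glo 3/7 luminescence indicates caspase activation.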

[17] = biological target: Cytochrome P450 3A4 (Homo sapiens) (UniProt P08684); assay: qHTS Assay for Inhibitors and Substrates of Cytochrome P450 3A4 (AID 884); settings: recombinant CYP3A4, Luciferin-PPXE luminescence; series mostly up to 57.1 µM; note: nearly all actives have a fitted effect of over 50% in size; note: potency is the fitted concentration of half-maximal effect
How it was run: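 20 nM human CYP3A4 with 25 uM Luciferin-PPXE (at KM) in 200 mM KPO4, preincubated 10 min with compound; NADPH regeneration started a 60 min RT reaction. Luciferin detected by luminescence, normalized to 57 uM ketoconazole as full inhibition.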

[18] = qHTS Assay for Identification of Small Molecule Inducers of Hypoxia Response (AID 2120; active = well fitted curve in the direction sought with a large enough effect in the signal ratio, with a control signal flat, not every such curve was filed as active; the % refers to the signal ratio); settings: hypoxia response reporter cells, beta-lactamase ratio readout; series mostly up to 104 µM
How it was run: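 HRE-beta-lactamase reporter in CellSensor HRE-bla ME-180 cells, 2500 cells/well in Opti-MEM with 0.5% dialyzed FBS; compounds tested as titration series, 17 h at 37 degrees C. CCF4 substrate 2.5 h at room temperature; AC50 from 460/530 nm ratio.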

[19] = biological target: Peroxisome proliferator-activated receptor alpha (Homo sapiens) (UniProt Q07869); assay: qHTS assay for small molecule agonists of the peroxisome proliferator-activated receptor alpha (PPARalpha) signaling pathway (AID 651778); settings: PathHunter PPARalpha complementation, chemiluminescence, 6 h; hits give high values
How it was run: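 Enzyme-fragment complementation assay in which ligand-bound PPARalpha translocates and forms an active enzyme that generates chemiluminescence. Cells were plated overnight, exposed to compound for 6 hr at 37 C, and then given detection reagent for 60 min at room temperature.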

Chain of Peroxisome proliferator-activated receptor alpha (Homo sapiens) (Q07869 whole entry, looked up, the tested form may be a part): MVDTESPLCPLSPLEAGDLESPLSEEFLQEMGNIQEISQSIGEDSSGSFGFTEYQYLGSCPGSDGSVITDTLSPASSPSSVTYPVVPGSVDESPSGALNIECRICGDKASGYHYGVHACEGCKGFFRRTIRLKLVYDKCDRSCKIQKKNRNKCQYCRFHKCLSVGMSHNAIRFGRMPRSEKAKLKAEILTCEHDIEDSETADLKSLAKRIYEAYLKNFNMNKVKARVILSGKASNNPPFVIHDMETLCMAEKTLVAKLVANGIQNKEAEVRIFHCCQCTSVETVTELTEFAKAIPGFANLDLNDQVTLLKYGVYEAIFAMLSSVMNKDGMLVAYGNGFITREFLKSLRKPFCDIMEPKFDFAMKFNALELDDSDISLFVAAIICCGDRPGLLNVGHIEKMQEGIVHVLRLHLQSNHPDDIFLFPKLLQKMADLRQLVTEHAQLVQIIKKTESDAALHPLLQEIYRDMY
Chain of Cytochrome P450 3A4 (Homo sapiens) (P08684 whole entry, looked up): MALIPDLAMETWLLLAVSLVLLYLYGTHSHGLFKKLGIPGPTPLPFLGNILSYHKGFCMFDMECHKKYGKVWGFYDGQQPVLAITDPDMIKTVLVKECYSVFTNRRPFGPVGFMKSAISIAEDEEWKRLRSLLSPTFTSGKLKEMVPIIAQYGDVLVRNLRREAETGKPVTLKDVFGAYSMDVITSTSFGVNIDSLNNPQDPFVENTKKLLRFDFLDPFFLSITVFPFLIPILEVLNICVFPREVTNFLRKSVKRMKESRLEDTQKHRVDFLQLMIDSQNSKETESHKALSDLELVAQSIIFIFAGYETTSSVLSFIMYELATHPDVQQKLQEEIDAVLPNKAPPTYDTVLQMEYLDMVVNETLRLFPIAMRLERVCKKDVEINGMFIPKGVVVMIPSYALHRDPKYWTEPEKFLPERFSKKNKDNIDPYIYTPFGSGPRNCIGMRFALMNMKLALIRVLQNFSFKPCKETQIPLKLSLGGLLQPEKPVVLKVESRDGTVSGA

`ClC(Cl)=C(Cl)C(Cl)=C(Cl)Cl` gave a Potency [1] greater than 92 µM, a Potency [2] greater than 92 µM and a Potency [3] greater than 92 µM. For the same molecule, the Potency [4] was greater than 92 µM, the Potency [5] was “inactive” and the Potency [6] was “inactive”. For the same molecule, the activity change, negative = cytotoxicity [7] was -4.45%, the outcome [8] was “inactive” and the outcome [9] was “inactive”. The outcome [10] was “inactive”, the outcome [11] was “inactive” and the outcome [12] was “inactive”. For the same molecule, the outcome [13] was “inactive”, the outcome [14] was “inactive” and the outcome [15] was “inactive”. For the same molecule, the caspase-3 activation [16] was 5.5%, the Potency [17] was “inactive” and the outcome [18] was “inactive”. For the same molecule, the max response [19] was -0.178% and -1.05%.
Molecule `Oc1ccc(Cl)cc1Cl` has a Potency [1] greater than 92 µM, a Potency [2] greater than 92 µM and a Potency [3] greater than 92 µM. For the same molecule, the Potency [4] was greater than 92 µM, the Potency [5] was “inactive” and the Potency [6] was “inactive”. The activity change, negative = cytotoxicity [7] was -7.07%, the outcome [8] was “inactive” and the outcome [9] was “inactive”. The outcome [10] was “inactive”, the outcome [11] was “inactive” and the outcome [12] was “inactive”. For the same molecule, the outcome [13] was “inactive”, the outcome [14] was “inactive” and the outcome [15] was “inactive”. For the same molecule, the caspase-3 activation [16] was -2.5%, the Potency [17] was “inactive” and the outcome [18] was “inactive”. The max response [19] was 1.17% and -0.592%.
`CCC[CH2][Sn]([Cl])([Cl])[Cl]` gave a Potency [1] greater than 92 µM, a Potency [2] greater than 92 µM and a Potency [3] greater than 92 µM. For the same molecule, the Potency [4] was greater than 92 µM, the Potency [5] was “inactive” and the Potency [6] was “inactive”. The activity change, negative = cytotoxicity [7] was -9.62%, the outcome [8] was “inactive” and the outcome [9] was “inactive”. For the same molecule, the outcome [10] was “inactive”, the outcome [11] was “inactive” and the outcome [12] was “inactive”. The outcome [13] was “inactive”, the outcome [14] was “inactive” and the outcome [15] was “inactive”. For the same molecule, the caspase-3 activation [16] was 6.84%, the Potency [17] was “inactive” and the outcome [18] was “inactive”. The max response [19] was 0.179% and -1.51%.
For `Cc1[nH]c2ccccc2c1CN(C)C`, the Potency [17] was 12.6 µM (active).
For `C=CC1CC=CCC1` (centres undefined), the Potency [1] was greater than 92 µM, the Potency [2] was greater than 92 µM and the Potency [3] was greater than 92 µM. For the same molecule, the Potency [4] was greater than 92 µM, the Potency [5] was “inactive” and the Potency [6] was “inactive”. The activity change, negative = cytotoxicity [7] was 3.71%, the outcome [8] was “inactive” and the outcome [9] was “inactive”. The outcome [10] was “inactive”, the outcome [11] was “inactive” and the outcome [12] was “inactive”. For the same molecule, the outcome [13] was “inactive”, the outcome [14] was “inactive” and the outcome [15] was “inactive”. For the same molecule, the caspase-3 activation [16] was 5.69%, the Potency [17] was “inactive” and the outcome [18] was “inactive”. The max response [19] was -0.264% and -1.89%.
Molecule `CCOc1ccc(N)cc1` has a Potency [1] greater than 92 µM, a Potency [2] greater than 92 µM and a Potency [3] greater than 92 µM. The Potency [4] was greater than 92 µM, the Potency [5] was “inactive” and the Potency [6] was “inactive”. For the same molecule, the activity change, negative = cytotoxicity [7] was -1.23%, the outcome [8] was “inactive” and the outcome [9] was “inactive”. For the same molecule, the outcome [10] was “inactive”, the outcome [11] was “inactive” and the outcome [12] was “inactive”. For the same molecule, the outcome [13] was “inactive”, the outcome [14] was “inactive” and the outcome [15] was “inactive”. For the same molecule, the caspase-3 activation [16] was -17.4%, the Potency [17] was “inactive” and the outcome [18] was “inactive”. For the same molecule, the max response [19] was 3.04%.
For `O=[N+]([O-])c1cccc2ccccc12`, the Potency [1] was greater than 92 µM, the Potency [2] was greater than 92 µM and the Potency [3] was greater than 92 µM. The Potency [4] was greater than 92 µM, the Potency [5] was “inactive” and the Potency [6] was “inactive”. For the same molecule, the activity change, negative = cytotoxicity [7] was -0.153%, the outcome [8] was “inactive” and the outcome [9] was “inactive”. For the same molecule, the outcome [10] was “inactive”, the outcome [11] was “inactive” and the outcome [12] was “inactive”. For the same molecule, the outcome [13] was “inactive”, the outcome [14] was “inactive” and the outcome [15] was “inactive”. The caspase-3 activation [16] was -1.57%, the Potency [17] was “inactive” and the outcome [18] was “inactive”. The max response [19] was -0.448% and 0.96%.
In the case of `Nc1ccc(Br)cc1`, the Potency [1] is reported as greater than 92 µM, the Potency [2] is reported as greater than 92 µM and the Potency [3] is reported as greater than 92 µM. The Potency [4] was greater than 92 µM, the Potency [5] was “inactive” and the Potency [6] was “inactive”. For the same molecule, the activity change, negative = cytotoxicity [7] was -3.48%, the outcome [8] was “inactive” and the outcome [9] was “inactive”. For the same molecule, the outcome [10] was “inactive”, the outcome [11] was “inactive” and the outcome [12] was “inactive”. The outcome [13] was “inactive”, the outcome [14] was “inactive” and the outcome [15] was “inactive”. For the same molecule, the caspase-3 activation [16] was -0.502%, the Potency [17] was “inactive” and the outcome [18] was “inactive”. For the same molecule, the max response [19] was -1.52%.
